Source: the supplement of paper PMC12645437, “Orthogonal IMiD-Degron Pairs Induce Selective Protein Degradation in Cells” (ACS Chemical Biology, 2025)
Whole data set: some 8,300 sequences, median “log2 fold change of degron read counts, EGFP-low vs EGFP+ sorted cells (limma voom), compound-induced degradation” near -1.1, cut for the highest 2% near 3.2. Only a selection was taken, and the highest values are over-represented in it overall.

T1: CRBN, Q96SW2
T1 chain: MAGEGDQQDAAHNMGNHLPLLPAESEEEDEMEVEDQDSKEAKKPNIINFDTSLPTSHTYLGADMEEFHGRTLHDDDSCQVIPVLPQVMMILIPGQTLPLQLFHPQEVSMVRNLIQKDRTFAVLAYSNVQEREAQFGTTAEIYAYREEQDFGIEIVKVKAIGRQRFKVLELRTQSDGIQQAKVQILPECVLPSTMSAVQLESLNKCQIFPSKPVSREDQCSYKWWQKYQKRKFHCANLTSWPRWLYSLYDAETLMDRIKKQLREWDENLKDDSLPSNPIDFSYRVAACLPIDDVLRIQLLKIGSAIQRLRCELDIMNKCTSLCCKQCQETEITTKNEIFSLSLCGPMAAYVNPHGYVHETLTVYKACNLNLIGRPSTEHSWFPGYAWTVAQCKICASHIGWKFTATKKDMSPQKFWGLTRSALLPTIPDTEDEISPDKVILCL


Biological target: T1, CRBN, Q96SW2
Assay: log2 fold change of degron read counts, EGFP-low vs EGFP+ sorted cells (limma voom), compound-induced degradation; higher = more compound-induced degradation of the degron-EGFP fusion; degrons are variants of IKZF1/3 zinc finger 2; compound dose not given here
Conditions: Jurkat, 18 h
[1] = compound: compound 19 (5-tert-butyl-thalidomide)
[2] = compound: compound 22 (5-morpholino-thalidomide)
[3] = compound: compound 33 (diphenyl IMiD analogue)
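Further: pooled lentiviral library of zinc finger degron-EGFP fusions in mCherry-positive Jurkat cells, FACS-sorted after compound exposure, with degron abundance counted by next-generation sequencing.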

Row | Sequence | log2 fold change of degron read counts [1] | log2 fold change of degron read counts [2] | log2 fold change of degron read counts [3] | log2 fold change of degron read counts (compound: thalidomide)
1 | FECDQCGANFTQKGNLLRHIKL [46F_47E_49D_50Q_52G_53A_54N_55F_67L_, Q9UKT9] | -3.58 | -4.58 | -1.92 | -1.86
2 | FACEQCGAFFTQKGNLLRHIKL [46F_47A_49E_50Q_52G_53A_54F_55F_67L_, Q9UKT9] | -1.43 | -2.96 | -2.14 | -2.45
3 | FYCDVCGAQFTQKGNLLRHIKL [46F_47Y_49D_50V_52G_53A_54Q_55F_67L_, Q9UKT9] | 2.41 | 3.24 | 1.63 | -0.781
4 | FHCDVCGAQFTQKGNLLRHIKL [46F_47H_49D_50V_52G_53A_54Q_55F_67L_, Q9UKT9] | -0.281 | 0.385 | -0.661 | -1.69
5 | FECDVCGAQFTQKGNLLRHIKL [46F_47E_49D_50V_52G_53A_54Q_55F_67L_, Q9UKT9] | -2.41 | -2.69 | -1.62 | -0.629
6 | FVCDVCGAQFTQKGNLLRHIKL [46F_47V_49D_50V_52G_53A_54Q_55F_67L_, Q9UKT9] | -1.63 | 0.889 | 1.87 | 0.809
7 | FWCDVCGAQFTQKGNLLRHIKL [46F_47W_49D_50V_52G_53A_54Q_55F_67L_, Q9UKT9] | 2.68 | 3.85 | 1.36 | -0.531
8 | FQCDVCGAQFTQKGNLLRHIKL [46F_47Q_49D_50V_52G_53A_54Q_55F_67L_, Q9UKT9] | -1.59 | 0.635 | 0.642 | 2.41
9 | FGCPQCGAFFTQKGNLLRHIKL [46F_47G_49P_50Q_52G_53A_54F_55F_67L_, Q9UKT9] | -0.126 | -1.28 | 2.09 | -1.62
10 | FRCSVCGHMFTQKGNLLRHIKL [46F_47R_49S_50V_52G_53H_54M_55F_67L_, Q9UKT9] | -2.17 | -2.3 | -2.41 | -2.23
11 | FVCNVCGAWFTQKGNLLRHIKL [46F_47V_49N_50V_52G_53A_54W_55F_67L_, Q9UKT9] | -2.28 | -1.99 | -1.2 | -1.25
12 | LTCNQCGFLCTQKGNLLRHIKL [46L_47T_49N_50Q_52G_53F_54L_55C_67L_, Q9UKT9] | -2.17 | -2.63 | -2.25 | -1.91
13 | FHCPVCGAGFTQKGNLLRHIKL [46F_47H_49P_50V_52G_53A_54G_55F_67L_, Q9UKT9] | 2.85 | 1.03 | 2.35 | -0.326
14 | FRCPVCGAGFTQKGNLLRHIKL [46F_47R_49P_50V_52G_53A_54G_55F_67L_, Q9UKT9] | 2.32 | 1.95 | 2.25 | 1.72
15 | FYCPVCGAGFTQKGNLLRHIKL [46F_47Y_49P_50V_52G_53A_54G_55F_67L_, Q9UKT9] | 3.05 | 2.07 | 2.22 | -0.0832
16 | FQCPVCGAGFTQKGNLLRHIKL [46F_47Q_49P_50V_52G_53A_54G_55F_67L_, Q9UKT9] | 2.21 | 2.03 | 1.81 | 3.38
17 | FFCPVCGAGFTQKGNLLRHIKL [46F_47F_49P_50V_52G_53A_54G_55F_67L_, Q9UKT9] | 3.15 | 2.03 | 1.8 | 0.528
18 | FVCPVCGAGFTQKGNLLRHIKL [46F_47V_49P_50V_52G_53A_54G_55F_67L_, Q9UKT9] | 0.554 | 2.67 | 1.71 | 2.79
19 | FACPVCGAGFTQKGNLLRHIKL [46F_47A_49P_50V_52G_53A_54G_55F_67L_, Q9UKT9] | 3.42 | 1.04 | 0.678 | 0.677
20 | FGCPVCGAGFTQKGNLLRHIKL [46F_47G_49P_50V_52G_53A_54G_55F_67L_, Q9UKT9] | 3.26 | 1.13 | 2.32 | 0.332
21 | FCCPVCGAGFTQKGNLLRHIKL [46F_47C_49P_50V_52G_53A_54G_55F_67L_, Q9UKT9] | 2.96 | 1.65 | 1.8 | 1.26
